JMJD2A Tudor: blocks the human JMJD2A Tudor domain; Potency, µM (doses to about 114 µM), for inactives: at the top dose activity change, negative = inhibition, usual class: inhibitors; AlphaScreen JMJD2A-Tudor / H3K4me3 peptide binding; 390,000 tested, 4.4% active; AID 504339; O75164; note: % is set by controls: 0 for no effect and ±100 for the full control effect; nearly all actives have a fitted effect of over 50% in size
G9a inh: G9a (human) methyltransferase inhibition | Q96KQ7 | G9a H3K9 monomethylation, AlphaScreen, 2 h | Potency, µM (titrated, usually from 102 µM), without a hit: at the top dose activity, negative = inhibition, usual class: inhibitors | 350,000 tested, 8.8% active | AID 504332; note: % is set by controls: 0 for no effect and ±100 for the full control effect; nearly all actives have a fitted effect of over 75% in size
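Quantitative HTS format: methyltransferase activity on a biotin-tagged H3K9 peptide is measured by AlphaScreen, using a rabbit anti-monomethyl-H3K9 antibody with streptavidin donor and anti-IgG acceptor beads. Final levels are 20 nM enzyme, 500 nM peptide, 20 uM SAM; 2 h RT.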
PLK1 PBD inh: PLK1 (human) polo-box domain binding inhibition | AID 720504 | 360,000 tested, 2.8% active | Potency, µM, inactives show max response, negative = inhibition, usual class: inhibitors | P53350 | Plk1 PBD binding of FITC phosphopeptide, fluorescence polarization; note: series mostly up to about 57 µM; % is set by controls: 0 for no effect and ±100 for the full control effect; nearly all actives have a fitted effect of over 65% in size
Target sequence (P53350 whole entry, looked up, the tested form may be a part): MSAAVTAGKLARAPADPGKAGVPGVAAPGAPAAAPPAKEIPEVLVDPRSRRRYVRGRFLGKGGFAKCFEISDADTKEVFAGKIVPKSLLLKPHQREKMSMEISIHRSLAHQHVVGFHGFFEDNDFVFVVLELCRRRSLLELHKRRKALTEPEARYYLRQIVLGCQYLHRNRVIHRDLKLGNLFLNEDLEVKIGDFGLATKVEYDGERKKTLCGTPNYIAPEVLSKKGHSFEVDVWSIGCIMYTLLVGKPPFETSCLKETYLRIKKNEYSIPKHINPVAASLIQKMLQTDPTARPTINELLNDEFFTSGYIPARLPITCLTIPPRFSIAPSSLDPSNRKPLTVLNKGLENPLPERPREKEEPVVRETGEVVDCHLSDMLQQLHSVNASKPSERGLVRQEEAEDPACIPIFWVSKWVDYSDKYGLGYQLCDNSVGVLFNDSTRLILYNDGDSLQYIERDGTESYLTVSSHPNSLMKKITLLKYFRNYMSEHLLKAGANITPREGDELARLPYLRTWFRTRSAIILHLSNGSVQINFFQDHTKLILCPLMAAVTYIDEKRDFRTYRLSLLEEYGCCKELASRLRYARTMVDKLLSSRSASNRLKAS
Sfp inh: Sfp phosphopantetheinyl transferase inhibition; 310,000 tested, 3.5% active; Potency, µM, inactives show largest response in the series, negative = inhibition, usual class: inhibitors; Q9F4F7; AID 1490; Biochemical Sfp PPTase activity, qHTS;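 note: the enzyme is Sfp with the accession as filed and its product quenches rhodamine fluorescence; 0% = enzyme reaction without inhibitor and -100% = no enzyme wells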
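Fluorescence-quenching assay with 15 nM Sfp, 5 uM rhodamine-CoA and 12.5 uM BHQ-2-labelled ybbR peptide in pH 7.6 Hepes/MgCl2 buffer. Enzyme was pre-incubated with compound for 15 min at room temperature. Rate was taken from the 30-min fluorescence change (525/598 nm).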
HP1b binding inh: blocks HP1-beta chromodomain binding to methylated histone tails. AlphaScreen HP1-beta / biotin-H3K9me3 peptide binding. AID 540317. Potency, µM (titrated, usually from 114 µM), for inactives: at the top dose activity change, negative = inhibition, hits mostly inhibitors. P83916. 390,000 tested, 0.56% active; note: nearly all actives have a fitted effect of over 70% in size
Target sequence (P83916 whole entry, looked up): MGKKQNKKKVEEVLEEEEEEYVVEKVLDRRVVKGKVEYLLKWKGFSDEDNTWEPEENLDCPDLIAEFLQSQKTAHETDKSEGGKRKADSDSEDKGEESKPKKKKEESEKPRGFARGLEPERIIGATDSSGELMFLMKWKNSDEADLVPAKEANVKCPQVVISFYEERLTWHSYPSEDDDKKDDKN
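Compound inhibition of the preformed complex between 50 nM HP1-beta and 50 nM biotinylated H3K9me3 peptide was read by AlphaScreen. Buffer was PBS pH 7.4 with 0.01% Tween-20. Incubations ran 30 min at room temperature, with 10 ug/mL donor/acceptor beads.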
BAZ2B inh: inhibitors of human BAZ2B bromodomain | AID 504333 | AlphaScreen BAZ2B-H3K14Ac peptide displacement | Potency, µM (doses to about 114 µM), inactives show at the top dose activity change, negative = inhibition, usual class: inhibitors | 360,000 tested, 4.4% active; note: % is set by controls: 0 for no effect and ±100 for the full control effect; nearly all actives have a fitted effect of over 60% in size
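Inhibition is scored as reduced AlphaScreen emission. The BAZ2B/b-H3(5-23)K14Ac complex (50 nM each) in PBS pH 7.4, 0.01% Tween-20 meets compound (up to 110 uM) for 30 min at RT before bead addition.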
Numbers without * were called inactive; ? = inconclusive; . = not tested or not shown; ! = not confirmed by another sample; [ ] = remark or other dose. A selection: hits, their analogues and other compounds. The true share with any hit is near 12%. Calls come from the whole dose curve; as a rule, active = well fitted curve in the direction sought with a large enough effect; inconclusive = small, poorly fitted or top-dose-only effect, or another doubt; inactive = no such curve, though single readings can be large; an effect the other way counts as inactive or inconclusive. Potency is the fitted concentration of half-maximal effect.

SMILES	JMJD2A Tudor	G9a inh	PLK1 PBD inh	Sfp inh	HP1b binding inh	BAZ2B inh
CCOC(=O)c1noc2nc(C)n(Cc3cccc(C#N)c3)c(=O)c12	-12.5%	16.7%[59 µM]	.	.	16.6%[57 µM]	-2.2%
Cc1ccc(C(OCC(C)(C)C[N+](C)(C)C)c2ccccc2)cc1 (stereo unspecified)	22.4µM*	35.3%[59 µM]	-11.2%	44.7µM*	17.5%	-9.9%
O=C(/C=N/O)NCCCn1ccnc1	-16.7%	?	-1.2%	3.8%	28.6%	79.4µM*
CC1(C)CC(=O)C(C(c2ccncc2)C2C(=O)CC(C)(C)CC2=O)C(=O)C1	-7.5%	50.1µM*	-9.4%	4.1%	82.0%	-31.3%
CCCCNc1ccc(C(CC(N)=O)NC(=O)Cc2cccc3ccccc23)cc1[N+](=O)[O-] (stereo unspecified)	-10.6%	-8.3%[12.7 µM]	-2.9%	16.1%	33.0%	14.7%
COc1ccc(CNC(=O)c2cc3cccc4c3n2CC(C)S4)cc1OC (stereo unspecified)	-27.6%	-43.3%[59 µM]	.	.	13.8%	?
CCN(CC)S(=O)(=O)c1ccc(N(C)C)c(NC(=O)CSCc2c(C)noc2C)c1	-7.6%	.	-7.1%	4.7%	11.0%	13.4%
O=C(C1=C(O)C(=O)N(c2ncccn2)C1c1cccc(Cl)c1)c1ccco1 (stereo unspecified)	-27.2%	17.8µM*	-9.7%	56.2µM*	27.5%	?
Cc1ccccc1-c1cc(C(=O)Nc2sc(C(=O)OC(C)C)c(C)c2C#N)c2ccccc2n1	56.2µM*	44.7µM*	10.6µM*	39.8µM*	?	-0.8%
CCCOc1ccc(CNCCCOCC)cc1OC	0.794µM*	-30.5%	-3.1%	-7.0%	?	-36.2%
Cc1cc(C)n(Cc2ccc(C(=O)N/N=C/c3ccc(-c4ccc([N+](=O)[O-])cc4)o3)o2)n1	50.1µM*	-23.7%	-21.3%	?	?	20µM*
CC(=O)Nc1ccc(C)c(NS(=O)(=O)c2cccc(C(F)(F)F)c2)c1	-11.2%	-4.6%	-5.0%	6.0%	24.2%	-4.0%
Cc1ccc(C2(c3ccccc3)NC(=O)N(CC(=O)NC3CCCCC3)C2=O)cc1C (stereo unspecified)	-16.6%	14.1µM*	-0.1%	.	16.9%	-3.1%
CC(=O)c1ccc(N2CCN(S(=O)(=O)c3cc(-c4onc(C)c4C)ccc3C)CC2)cc1	10.1%	0.9%[59 µM]	.	.	20.0%	0.4%
COc1cc(OC)c2ccc(=O)oc2c1C(CCN1CCCC1)c1ccc2c(c1)OCO2 (stereo unspecified)	-35.9%	29.1%[12.7 µM]	-2.5%	-3.7%	4.3%	-31.8%
COc1ccc(-c2[nH]c(-c3cccc(OC)c3)nc2SCC(=O)NC2CCCC2)cc1	?	79.4µM*!	-6.6%	3.8%	18.4%	?
Cc1c(Cl)cccc1NC(=O)CC1NCCNC1=O (stereo unspecified)	-5.8%	6.8%[12.7 µM]	1.7%	10.7%	34.1%	5.6%
CC(Oc1ccc(F)cc1)C(=O)Nc1cc(S(=O)(=O)N2CCCCC2)ccc1N1CCOCC1 (stereo unspecified)	-17.7%	12.6µM*	-4.3%	.	3.7%	-0.2%
CCC1CCC(c2nnc(-c3ccc([N+](=O)[O-])cc3)o2)CC1 (stereo unspecified)	-33.3%	10µM*	-6.0%	-1.6%	-10.7%	?
CC1(C)CC(=O)C(C(c2ccc3c(c2)OCO3)C2C(=O)CC(C)(C)CC2=O)C(=O)C1	.	.	16.8µM*	.	.	.
O=C(O)[C@H](CSCc1ccccc1)NS(=O)(=O)c1ccc(F)cc1	?	10µM*	-17.1%	-15.4%	5.2%	-4.6%
Cc1cc([N+](=O)[O-])cc2c1NCC1CC=CC21 (stereo unspecified)	-32.0%	?	1.2%	4.7%	7.1%	?
COc1ccc(C(=O)c2ncc(C(F)(F)F)cc2Cl)cc1	?	8.1%	23.8µM*	18.5%	5.3%	6.6%
CCOC(=O)c1c(SCC(=O)Nc2nccs2)nc(C)c(C)c1C	9.0%	-20.4%	3.4%	6.0%	21.9%	2.2%
CNC[C@H](O)c1cccc(O)c1	-0.7%	-7.5%[59 µM]	-6.1%	12.0%	53.8%	-9.1%
SMILES	JMJD2A Tudor	G9a inh	PLK1 PBD inh	Sfp inh	HP1b binding inh	BAZ2B inh
CC(=O)Nc1ccc2sccc2c1	-5.2%	-5.8%	-5.4%	13.7%	23.9%	-15.6%
CN(C)C(=O)NC1c2ccccc2-c2ccccc21	2.3%	5.2%	-1.5%	8.0%	35.4%	2.2%
OCC(CO)(CO)N=Cc1c(O)ccc2ccccc12	?	1.41µM*	4.23µM*	-2.1%	7.2%	.
COc1ccc(N=Nc2c(N)nn(C)c2N)cc1	?	.	-0.5%	.	79.4µM*	.
O=C(O)c1cc(N/N=C/c2ccc3c(c2)OCCO3)ccc1Cl	-12.3%	?	-13.7%	8.7%	18.8%	-35.8%
CCOc1ccc(-n2nc3ccc(NC(=O)COc4ccccc4C)cc3n2)cc1	-10.1%	5.8%[59 µM]	.	.	13.8%	0.3%
O=C(c1ccc2c(c1)OCO2)c1cn(Cc2ccc(Cl)cc2)c2ccc(F)cc2c1=O	-25.9%	-4.9%[59 µM]	.	.	14.8%	-23.9%
CCC(C)NC(=O)N1c2ccccc2Sc2ccccc21 (stereo unspecified)	?	44.7µM*	-12.4%	-2.4%	4.9%	-28.2%
O=C(NC1CCCCCC1)C1c2ccccc2C(=O)N1Cc1ccccc1Cl (stereo unspecified)	-0.7%	2.5%[59 µM]	.	.	30.5%	1.4%
Cc1oc(-c2ccc(Cl)cc2)nc1Cn1c(=O)cc(-c2ccccc2)c2c(C)nn(C)c21	-21.0%	-0.9%[59 µM]	.	.	66.8%	-19.0%
O=C(CSc1ccc(-c2ccco2)nn1)NC1CCCCC1	?	44.7µM*	-19.2%	25.1µM*	0.1%	50.1µM*
COc1cc2c(C#N)c(N3CCc4ccccc4C3)nc(N)c2c(N)n1	4.47µM*	-3.0%[12.7 µM]	-14.1%	35.5µM*	-21.2%	?
Cc1ccc(Cn2ccc(NC(=O)c3c(-c4ccccc4Cl)noc3C)n2)cc1	-15.5%	-28.4%[59 µM]	0.0%	17.5%	12.7%	-18.2%
O=C(Cc1ccccc1)Nc1ccc(N2CCOCC2)cc1	-9.1%	-1.9%	-6.1%	18.9%	86.6%	-10.7%
CCN(CC)c1ccc(NC(=O)CCCN2C(=O)C(c3ccccc3)Oc3cccnc32)c(C)c1 (stereo unspecified)	-21.2%	2.82µM*	.	.	15.0%	-38.6%
CCOc1cccc(N(C(=O)CNC(=O)c2ccco2)C(C(=O)NCC2CCCO2)c2ccccc2)c1 (stereo unspecified)	-1.1%	9.8%	-2.6%	-0.7%	12.9%	-6.3%
Cc1ccc2ccc3cc(C(=O)Nc4ccc(C)c(F)c4)nc3c2[nH]1	-18.8%	?	.	.	23.3%	6.1%[57.1 µM]
COC(=O)c1cc(O)cc(OC)c1Oc1cc(C)cc(O)c1C(=O)O	20µM*	?	-10.8%	56.2µM*	?	8.91µM*
CCOc1ccc(C2=NC(c3cccs3)=Nc3ccc(CC)cc3N2)cc1OCC	25.1µM*	10µM*	.	.	?	10µM*
O=C(C=Cc1ccccc1)c1cccs1	4.2%	.	-15.8%	.	62.8%	.
Cc1cc(C)c2[nH]c(=S)cc(C)c2c1	-3.1%[57.1 µM]	3.55µM*	?	16.6%	11.3%	-7.5%

Assay outcomes deposited in PubChem by National Center for Advancing Translational Sciences (NCATS).
